# Source: PubChem BioAssay (Broad Institute)
# HSF1 inh – HSF1 inhibitors in luciferase reporter cells, primary screen, cell-based, NIH3T3, luminescence; NIH3T3-HGL HSE-luciferase, MG132-induced, luminescence 8 h; stronger effect = lower value; activity change, negative = inhibition, % at 7.5 µM (by protocol); 300,000 tested, 0.77% active; AID 2098, 2009;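 active = more than half of replicate wells show activity change below -50%, luminescence cut by over half; inconclusive = some wells, but at most half, below -50%; inactive = no replicate well below -50%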;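 note: luciferase reports HSF-1 transcriptional activity via heat shock element; 0% = median of DMSO wells and -100% = zero luminescence signal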
# Wnt bcat act – Wnt/beta-catenin pathway activators, primary screen, cell-based, plate reader, single point | Wnt/beta-catenin reporter cell assay, activator | activation, % at 9.35 µM | 300,000 tested, 1.2% active | AID 743398, 2014; in the data active = activation above about 30%, passing the limit was not always enough; inconclusive = no clear call, values can overlap the other calls;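 note: 0% = neutral control wells and 100% = positive control wells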
# HSF-1 act – HSF-1 activators, primary screen, NIH3T3-HGL cells, MG132 stress, luminescence, single point. activation, % at 9 µM. NIH3T3-HGL HSF-1 luciferase reporter, 8 h; 100% = twice DMSO control signal. 300,000 tested, 1.7% active;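 active = mean replicate activation of at least 50% with a set share of replicates each reaching 50%; inconclusive = only one of those two conditions met; inactive = mean below 50% and too few replicates reaching it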;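 note: 0% = median of the neutral control wells and 100% = twice that signal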
# MITF act – activators of MITF-driven TRPM1 promoter reporter, primary screen, cell-based, SK-MEL-5, luciferase, single point. 300,000 tested, 0.75% active. AID 588334, 2011. SK-MEL-5 TRPM1-promoter luciferase, 24 h; % of positive control, neutral wells = 0. activation, % at 12.5 µM;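 active = mean activation of at least 80% with every replicate also reaching 80%; inconclusive = mean reaches 80% but some replicate falls short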;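 note: 0% = neutral control wells and 100% = parthenolide positive control wells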
# esBAF inh – Bmi1 luciferase reporter increase in mESCs, primary screen, esBAF inhibitor project, mouse ES cells, Bmi1 luciferase knock-in, single point; 24 h; 100% = twice the neutral-well signal; reporter increase, % at 12.5 µM; 350,000 tested, 2% active; AID 602393, 2012; in the data active = activation above about 40%; inconclusive = no clear call, values can overlap the other calls;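 note: 0% = median of the plate's neutral control wells and 100% = double that signal; a rise in the Bmi1 reporter signal indicates esBAF inhibition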
# * hit, by the source's call; ? = inconclusive; . = no result shown. Compounds with a hit are over-represented: about 3.9% of the library has one in this group of screens.
SMILES,HSF1 inh,Wnt bcat act,HSF-1 act,MITF act,esBAF inh
c1ccc(OCCOc2ncnc3sccc23)cc1,22,42*,36,41,.
C[C@H](CO)N1C[C@H](C)[C@H](CN(C)S(C)(=O)=O)Oc2cc(Br)ccc2S1(=O)=O,.,.,.,.,-1
Cn1c(NCc2ccc(Cl)cc2)nc2ccccc21,36,8,54*,45,71*
C[C@H](CO)N1C[C@H](C)[C@H](CN(C)S(=O)(=O)c2cccc(F)c2)OCc2cn(nn2)CCCC1=O,.,.,.,.,6
COc1n[nH]c(C(=O)NCc2ccccc2)c1[N+](=O)[O-],.,-1,.,-5,.
COc1ccc(-c2nnc(N(C)C(=O)c3ccco3)s2)cc1OC,12,0,10,29,10
COc1cccc(-c2ccc3c(c2)[C@H]2[C@H](CCN2S(=O)(=O)c2ccccc2OC)[C@H](CO)N3)c1,.,.,.,.,-2
C[C@@H]1CN([C@@H](C)CO)C(=O)c2cccc(NS(=O)(=O)c3cn(C)cn3)c2O[C@H]1CN(C)CC1CCCCC1,.,.,.,.,1
O=C(NCCCNC(=O)c1ccc(Cl)cc1Cl)c1ccccn1,2,-1,-15,-8,1
CCCNC(=O)N1[C@@H](CO)[C@@H]2c3ccccc3N(C(=O)Nc3ccccc3)C[C@@H]21,.,.,.,.,17
CN(C)C(=O)c1ccc(-c2cc3onc(-c4ccccc4)c3c(=O)n2C)cc1,.,41*,.,69,55*
Cc1ccc(C(=O)/C=C/Nc2ccccn2)cc1,-62*,.,-66,-69,39
O=C(Nc1ccc(-c2ccccc2)cc1)[C@H]1[C@H](CO)[C@H]2Cn3c(cccc3=O)[C@@H]1N2Cc1cncnc1,.,.,.,.,3
CC(C)N(Cc1cn[nH]c1-c1ccc(-c2ccccc2)cc1)Cc1nccn1C,29,-6,59*,28,6
O=C(c1cc(COc2ccc(F)cc2F)on1)N1CC2C[C@@H]3CC1C[C@H](C2)C3,26,22,30,?,55*
COc1cc(OC)cc(-c2cc3cc(F)ccc3cn2)c1,.,39*,.,121*,69*
CNC[C@H]1Oc2cc(C#CC(C)(C)O)ccc2S(=O)(=O)N([C@H](C)CO)C[C@H]1C,.,.,.,.,3
O=C(c1ccncc1)N(Cc1cc2ccccc2[nH]c1=O)C1CCCCC1,-2,.,-3,-9,1
C[C@H]1CN([C@@H](C)CO)C(=O)c2cc(-c3cccc(C#N)c3)cnc2O[C@H]1CN(C)C(=O)C1CCC1,.,.,.,.,-3
COc1cc(-c2cc(=O)c3c(C)cc(O)cc3o2)cc(OC)c1OC,.,5,.,2,.
Oc1ccc2ccccc2c1C=NCc1ccccc1,.,3,.,-17,.
O=C(O)c1cc(N/N=C/C=C/c2ccccc2[N+](=O)[O-])ccc1Cl,10,60*,11,56,35
O=C(C=C=Nc1ccccc1)C(=O)N=C=Cc1ccccc1,170,26,224*,-83,-75
Cc1ccc(-c2nc3ccccc3s2)cc1NC(=S)NC(=O)/C=C/c1ccco1,46,.,65*,-21,65*
O=C(COc1cccnc1[N+](=O)[O-])Nc1cccc(Br)c1,.,23,.,76,63*
SMILES,HSF1 inh,Wnt bcat act,HSF-1 act,MITF act,esBAF inh
CCCc1nc2ccc(C)cn2c1Cc1ccccc1,.,-2,.,.,51*
O=C(Nc1ccc(Br)cn1)c1ccc(Br)s1,37,38*,70*,21,45
O=c1oc(Cc2ccccc2)nc2ccccc12,5,2,15,4,15
Cc1ccc(N=Cc2cccc(O)c2O)c(C)c1,11,13,13,.,0
CO[C@H]1CN(C)C(=O)c2cc(NC(C)=O)ccc2OC[C@H](C)NC[C@@H]1C,.,.,.,.,2
c1ccc(-c2ccc3ncccc3n2)cc1,.,14,.,.,32
COC(=O)C(C)Oc1ccc2cc(-c3ccccc3)c(=O)oc2c1 (centres undefined),2,1,4,13,9
COCCCNCCOc1ccc(C)cc1[N+](=O)[O-],44,-5,59*,1,.
CC(C)CC#Cc1ccc2c(c1)O[C@@H](CN(C)Cc1cncnc1)[C@@H](C)CN([C@H](C)CO)S2(=O)=O,.,.,.,.,-5
CCc1ccc(-c2ccc(C(=O)O)cc2)nc1,-3,26,-9,34,46*
CC(C)NC(=O)C1CCN(C(=O)c2ccc(-c3ccccc3)cc2)CC1,-3,.,3,9,4
COn1c(-c2ccccc2)nc2ccc(Cl)cc21,32,.,66*,.,65*
COC(=O)Cn1c2ccccc2c2nc3ccccc3nc21,5,2,13,30,50*
CC(C)NC(=O)N(C)C[C@@H]1Oc2cc(C#CC(C)(C)O)ccc2S(=O)(=O)N([C@H](C)CO)C[C@@H]1C,.,.,.,.,-2
CC(Cc1ccccn1)NC(=O)c1ccc(OC2CCN(CCc3ccccc3)CC2)cc1 (centres undefined),4,13,-1,58,.
Cc1ccc(-n2nnc(-c3ccnc4ccccc34)n2)cc1,22,40*,28,94*,69*
CC(C)Cc1nc2sc3c(NCc4ccco4)ncnc3c2c2c1COC(C)(C)C2,8,-10,18,.,-13
CCC(=O)N1[C@@H](CO)[C@@H]2c3ccccc3N(S(=O)(=O)c3ccccc3C)C[C@@H]21,.,.,.,.,-2
COc1ccc(C2Nc3ccccc3C(=O)N2Cc2ccco2)cc1COc1ccc(F)cc1 (centres undefined),67,2,103*,.,-16
O=C(O)c1cccc(-n2cccc2/C=C2/NC(=O)N(c3cccc(Cl)c3)C2=O)c1,-12,2,-13,-6,.
COCCN(C(=O)COC(=O)/C=C/c1ccc(SC)cc1)c1c(N)n(Cc2ccccc2)c(=O)[nH]c1=O,.,1,.,18,5
Cc1nnsc1S(=O)c1ccc(Cl)c(Cl)c1 (centres undefined),-81*,3,-85,0,9
COc1ccc(OCC(=O)N2CCc3ccccc32)c([N+](=O)[O-])c1,.,-1,.,.,54*
O=C(/C=C/c1ccco1)Nc1nc(-c2ccccc2)cs1,37,37*,58*,54,.
